Holding throughout (set-up): scale not given: direction of the effect not stated beside the values
Experiment [1] has as its target Protein translocase subunit SecA (Escherichia coli (strain K12)) (UniProt P10408). Briefly: Assay to Identify E. coli SecA ATPase Inhibitors. Particulars: 30 µM. It is filed as functional.
In experiment [2] the target is T1, Ubiquitin-activating enzyme e1, putative (Leishmania donovani (strain BPK282A1)) (UniProt E9BSI1).
T1 sequence (whole entry): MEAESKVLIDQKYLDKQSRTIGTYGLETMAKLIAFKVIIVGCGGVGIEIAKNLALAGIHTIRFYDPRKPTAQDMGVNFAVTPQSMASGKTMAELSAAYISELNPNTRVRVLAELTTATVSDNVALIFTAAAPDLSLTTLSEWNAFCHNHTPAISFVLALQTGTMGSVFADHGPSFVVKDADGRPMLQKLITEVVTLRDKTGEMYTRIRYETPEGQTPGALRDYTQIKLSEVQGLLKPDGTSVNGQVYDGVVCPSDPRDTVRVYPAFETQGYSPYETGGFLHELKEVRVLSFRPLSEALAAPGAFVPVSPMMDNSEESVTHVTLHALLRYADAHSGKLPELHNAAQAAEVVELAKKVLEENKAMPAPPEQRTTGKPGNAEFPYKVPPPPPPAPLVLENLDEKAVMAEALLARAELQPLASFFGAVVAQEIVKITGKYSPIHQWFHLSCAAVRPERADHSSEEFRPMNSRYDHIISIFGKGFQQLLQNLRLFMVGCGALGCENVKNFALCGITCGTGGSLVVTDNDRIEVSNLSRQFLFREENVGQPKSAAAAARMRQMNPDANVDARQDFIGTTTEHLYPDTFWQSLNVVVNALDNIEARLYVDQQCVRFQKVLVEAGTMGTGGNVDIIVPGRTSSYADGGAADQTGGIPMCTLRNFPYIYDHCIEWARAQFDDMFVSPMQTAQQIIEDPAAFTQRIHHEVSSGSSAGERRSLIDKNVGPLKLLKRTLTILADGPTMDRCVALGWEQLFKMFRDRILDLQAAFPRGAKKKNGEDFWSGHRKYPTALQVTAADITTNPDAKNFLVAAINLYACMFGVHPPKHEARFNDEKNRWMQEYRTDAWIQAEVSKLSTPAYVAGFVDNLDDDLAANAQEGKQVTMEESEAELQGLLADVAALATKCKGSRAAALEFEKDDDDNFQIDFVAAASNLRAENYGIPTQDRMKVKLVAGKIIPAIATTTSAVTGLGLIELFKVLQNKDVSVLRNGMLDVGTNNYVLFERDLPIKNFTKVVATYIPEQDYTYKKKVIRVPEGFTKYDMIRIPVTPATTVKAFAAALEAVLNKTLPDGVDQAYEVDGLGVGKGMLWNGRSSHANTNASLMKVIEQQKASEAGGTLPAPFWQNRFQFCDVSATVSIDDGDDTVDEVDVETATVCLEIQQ
Description: Leishmania donovani Ubiquitin Activating Enzyme (LdE1). It is filed as functional. To be noted: 30 µM.

The target of experiment [3] is AMP-activated protein kinase, AMPK (Homo sapiens) (UniProt P54646+O43741+P54619+Q9UGJ0+Q9Y478+Q13131+Q9UGI9). Description: AMP-dependent Kinase enzyme assay. An in vitro enzyme assay that detects ADP turnover that is directly proportional to AMPK activity. This uses naive AMPK that is activated during the assay with MK-8722. The experiment is classed as functional. To be noted: 30 µM.

Experiment [4] concerns the target Sialic acid-binding Ig-like lectin 9 (Homo sapiens) (UniProt Q9Y336). Description: Hs-Siglec9 ALPHAscreen SOP 20170721. Particulars: 10 µM. Background: In Alpha technology, singlet oxygen from a donor bead excites a nearby acceptor bead.
The subject of the next experiment is Trypanosoma cruzi. Briefly: Trypanosoma cruzi phosphomannomutase and mannose-1-phosphate guanylyltransferase assay. It is filed as functional. To be noted: 10 µM.
Experiment [5] has as its target T2, Arginase-2, mitochondrial (Homo sapiens) (UniProt P78540).
T2 sequence (whole entry): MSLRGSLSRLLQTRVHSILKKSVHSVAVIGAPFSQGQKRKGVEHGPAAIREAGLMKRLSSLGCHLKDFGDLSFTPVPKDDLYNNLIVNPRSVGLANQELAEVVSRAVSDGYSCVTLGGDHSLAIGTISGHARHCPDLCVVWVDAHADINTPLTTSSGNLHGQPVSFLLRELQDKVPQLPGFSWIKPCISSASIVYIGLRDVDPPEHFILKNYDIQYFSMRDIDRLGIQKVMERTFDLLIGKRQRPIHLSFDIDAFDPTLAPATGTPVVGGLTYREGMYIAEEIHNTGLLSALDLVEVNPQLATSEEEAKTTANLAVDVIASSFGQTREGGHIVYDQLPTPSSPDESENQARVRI
Briefly: in vitro enzyme assay to detect the production of urea directly proportional to the activity of Arginase II. Further: in the data most compounds retested in dose-response had high values. To be noted: 33.3 µM. The experiment is classed as functional.

The target of experiment [6] is T3, Proteasome subunit beta (Trypanosoma cruzi) (UniProt O96673).
T3 sequence (whole entry): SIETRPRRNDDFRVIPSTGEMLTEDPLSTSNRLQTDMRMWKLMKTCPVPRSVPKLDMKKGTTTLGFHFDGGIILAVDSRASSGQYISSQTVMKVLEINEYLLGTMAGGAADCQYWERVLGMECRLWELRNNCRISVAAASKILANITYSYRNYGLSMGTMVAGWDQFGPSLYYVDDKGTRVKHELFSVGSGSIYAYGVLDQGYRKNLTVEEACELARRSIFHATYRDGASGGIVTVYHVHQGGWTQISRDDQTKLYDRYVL
Description: Trypanosoma cruzi proteasome chymotrypsin-like activity (TcProtChymo) assay. Further: in the data most compounds retested in dose-response had high values. The experiment is classed as functional. Particulars: 9.37 µM.

A further experiment is filed under the species Homo sapiens. Briefly: To identify inhibition of the IFN signalling (Jak-Stat) pathway via expression of an eGFP reporter gene under the control of an IFN-stimulated response element (ISRE) containing MxA promoter. The experiment is classed as functional. To be noted: 30 µM. (In general: A reporter such as luciferase makes a cellular process visible.)

The target in experiment [7] is T4, Tyrosyl-tRNA synthetase, putative (Trypanosoma cruzi (strain CL Brener)) (UniProt Q4DSP6).
T4 sequence (whole entry): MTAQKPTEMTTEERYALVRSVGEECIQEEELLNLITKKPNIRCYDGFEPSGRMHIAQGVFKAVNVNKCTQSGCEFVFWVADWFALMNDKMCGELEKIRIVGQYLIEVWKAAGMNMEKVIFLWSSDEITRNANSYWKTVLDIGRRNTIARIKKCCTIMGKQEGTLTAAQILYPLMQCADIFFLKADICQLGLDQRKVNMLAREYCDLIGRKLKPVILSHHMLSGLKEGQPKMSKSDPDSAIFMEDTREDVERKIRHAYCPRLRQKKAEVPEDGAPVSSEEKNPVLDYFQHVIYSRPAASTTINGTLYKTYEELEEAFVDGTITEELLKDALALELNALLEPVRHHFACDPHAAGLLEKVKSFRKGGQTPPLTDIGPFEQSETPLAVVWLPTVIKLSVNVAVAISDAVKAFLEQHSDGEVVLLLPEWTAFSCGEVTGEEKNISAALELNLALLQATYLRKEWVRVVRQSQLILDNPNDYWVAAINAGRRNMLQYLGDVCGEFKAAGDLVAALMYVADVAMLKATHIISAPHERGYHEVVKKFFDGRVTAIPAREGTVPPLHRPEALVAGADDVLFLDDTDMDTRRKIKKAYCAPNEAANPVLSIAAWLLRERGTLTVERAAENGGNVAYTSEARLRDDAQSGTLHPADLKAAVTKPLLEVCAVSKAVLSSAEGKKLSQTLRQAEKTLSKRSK
Description: Trypanosoma cruzi tyrosyl tRNA synthetase (TcYRS) _High Tyrosine SOP. Further: in the data most compounds retested in dose-response had high values. The experiment is classed as functional. To be noted: 30 µM.

Experiment [8] has as its target T4, Tyrosyl-tRNA synthetase, putative (Trypanosoma cruzi (strain CL Brener)). Description: Trypanosoma cruzi tyrosyl tRNA synthetase (TcYRS) SOP. The experiment is classed as functional. To be noted: 30 µM.
Experiment [9] has as its target Chromo domain-containing protein 1 (Saccharomyces cerevisiae (strain ATCC 204508 / S288c) (Baker's yeast)) (UniProt P32657). Briefly: ScCHD-1 Enzyme Inhibition Assay. Further: in the data most compounds retested in dose-response had high values. The experiment is classed as functional. Particulars: 30 µM.

Data on eleven compounds can be found in ChEMBL document CHEMBL3988442, “University of Dundee, Small-Polar-MMV Screening Library” (2021).

For some of these results: Results with a measured potency or affinity are listed apart.

Sialic acid-binding Ig-like lectin 9 (Homo sapiens), sequence (Q9Y336 whole entry): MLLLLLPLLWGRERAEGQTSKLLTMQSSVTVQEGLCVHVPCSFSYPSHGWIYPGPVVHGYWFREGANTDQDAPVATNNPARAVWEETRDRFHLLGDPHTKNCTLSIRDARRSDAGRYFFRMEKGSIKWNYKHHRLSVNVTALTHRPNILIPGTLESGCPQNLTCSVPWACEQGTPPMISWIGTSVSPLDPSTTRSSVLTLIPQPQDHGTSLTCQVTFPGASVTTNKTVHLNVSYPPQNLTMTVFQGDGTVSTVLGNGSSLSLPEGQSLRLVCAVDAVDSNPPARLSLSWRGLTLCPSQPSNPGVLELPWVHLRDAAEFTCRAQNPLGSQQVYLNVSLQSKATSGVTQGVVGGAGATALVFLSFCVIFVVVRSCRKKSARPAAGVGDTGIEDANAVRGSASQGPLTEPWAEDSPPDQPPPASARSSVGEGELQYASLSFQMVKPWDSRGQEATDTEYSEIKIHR
Protein translocase subunit SecA (Escherichia coli (strain K12)), sequence (P10408 whole entry): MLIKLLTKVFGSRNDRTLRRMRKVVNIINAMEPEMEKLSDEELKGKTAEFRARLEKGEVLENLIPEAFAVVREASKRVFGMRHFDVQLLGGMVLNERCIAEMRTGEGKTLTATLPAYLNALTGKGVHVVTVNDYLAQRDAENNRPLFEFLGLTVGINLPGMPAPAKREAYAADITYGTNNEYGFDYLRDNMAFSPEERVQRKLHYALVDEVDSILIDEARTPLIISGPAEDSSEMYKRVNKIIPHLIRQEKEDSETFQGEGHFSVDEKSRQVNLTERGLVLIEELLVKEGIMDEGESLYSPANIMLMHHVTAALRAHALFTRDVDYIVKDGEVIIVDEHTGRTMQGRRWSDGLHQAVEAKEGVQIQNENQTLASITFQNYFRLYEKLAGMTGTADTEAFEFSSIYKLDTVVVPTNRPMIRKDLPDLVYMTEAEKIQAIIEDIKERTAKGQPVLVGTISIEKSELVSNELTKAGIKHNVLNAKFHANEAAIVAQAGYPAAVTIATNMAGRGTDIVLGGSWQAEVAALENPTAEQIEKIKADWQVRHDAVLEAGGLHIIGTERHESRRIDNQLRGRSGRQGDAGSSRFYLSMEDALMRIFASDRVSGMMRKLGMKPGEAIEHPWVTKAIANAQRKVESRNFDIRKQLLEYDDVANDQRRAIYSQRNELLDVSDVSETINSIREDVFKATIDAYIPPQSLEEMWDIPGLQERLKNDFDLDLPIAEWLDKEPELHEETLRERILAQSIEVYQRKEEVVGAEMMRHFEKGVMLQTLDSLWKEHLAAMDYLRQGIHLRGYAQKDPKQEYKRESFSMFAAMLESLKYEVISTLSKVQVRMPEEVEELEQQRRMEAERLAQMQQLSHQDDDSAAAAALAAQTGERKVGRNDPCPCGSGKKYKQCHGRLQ
Chromo domain-containing protein 1 (Saccharomyces cerevisiae (strain ATCC 204508 / S288c) (Baker's yeast)), sequence (P32657 whole entry, the tested form may be a part): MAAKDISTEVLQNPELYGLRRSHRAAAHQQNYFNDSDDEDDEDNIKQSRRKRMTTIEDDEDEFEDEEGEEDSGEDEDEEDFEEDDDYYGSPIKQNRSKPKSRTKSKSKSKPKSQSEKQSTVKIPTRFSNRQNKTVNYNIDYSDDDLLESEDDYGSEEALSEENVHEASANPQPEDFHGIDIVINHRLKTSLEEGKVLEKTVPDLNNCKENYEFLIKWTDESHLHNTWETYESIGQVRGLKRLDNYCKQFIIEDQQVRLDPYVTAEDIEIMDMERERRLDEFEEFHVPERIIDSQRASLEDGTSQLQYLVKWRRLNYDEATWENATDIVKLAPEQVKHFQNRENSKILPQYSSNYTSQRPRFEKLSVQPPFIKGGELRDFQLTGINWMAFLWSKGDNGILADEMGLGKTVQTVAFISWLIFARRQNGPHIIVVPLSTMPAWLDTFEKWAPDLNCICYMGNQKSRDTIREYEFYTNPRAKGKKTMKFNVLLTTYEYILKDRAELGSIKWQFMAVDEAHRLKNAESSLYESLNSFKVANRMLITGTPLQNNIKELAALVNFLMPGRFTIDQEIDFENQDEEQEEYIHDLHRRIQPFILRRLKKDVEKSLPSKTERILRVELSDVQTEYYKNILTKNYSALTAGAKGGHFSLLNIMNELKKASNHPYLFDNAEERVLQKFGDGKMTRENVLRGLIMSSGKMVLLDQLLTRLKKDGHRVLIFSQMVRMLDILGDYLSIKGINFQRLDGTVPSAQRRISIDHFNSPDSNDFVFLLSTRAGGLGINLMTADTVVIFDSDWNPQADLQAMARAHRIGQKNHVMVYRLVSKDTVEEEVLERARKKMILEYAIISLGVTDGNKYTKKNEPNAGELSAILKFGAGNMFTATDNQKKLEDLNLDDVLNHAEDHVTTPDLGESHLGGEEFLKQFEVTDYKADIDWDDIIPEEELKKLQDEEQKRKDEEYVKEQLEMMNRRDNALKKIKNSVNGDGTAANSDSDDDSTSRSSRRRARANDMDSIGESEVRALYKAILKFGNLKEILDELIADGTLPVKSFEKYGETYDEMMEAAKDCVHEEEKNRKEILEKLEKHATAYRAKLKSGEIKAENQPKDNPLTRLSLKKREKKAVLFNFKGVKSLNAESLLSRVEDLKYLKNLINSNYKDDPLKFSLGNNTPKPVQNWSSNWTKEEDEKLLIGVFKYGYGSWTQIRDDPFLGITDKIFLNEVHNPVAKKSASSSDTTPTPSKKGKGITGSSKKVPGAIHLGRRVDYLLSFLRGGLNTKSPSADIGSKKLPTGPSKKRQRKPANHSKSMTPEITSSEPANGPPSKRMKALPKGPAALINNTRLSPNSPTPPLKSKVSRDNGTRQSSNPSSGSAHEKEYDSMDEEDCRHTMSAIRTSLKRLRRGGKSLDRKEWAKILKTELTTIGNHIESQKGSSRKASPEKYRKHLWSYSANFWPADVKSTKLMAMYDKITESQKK

In the case of `c1cnc(N2CCC3(COCc4cnc(-c5cccnc5)nc43)C2)nc1` (stereo unspecified), the Percent Effect in experiment [1] is -3.71%; in experiment [2], -2.7%; in experiment [3] it was 12.2%; in experiment [4], -3.8%; with Trypanosoma cruzi, -1.86%; in [5] it was -5.41%. Further, the Percent Effect in experiment [6] was 1.11%; in the experiment listed under Homo sapiens, 3.84%; in experiment [7] it was -1.08%; in experiment [8] it was -10.3%; in [9], -4.41%.
Consider `CC(C)C(=O)NC1CCN(Cc2cccc3c2OCCO3)CC1`, for which the Percent Effect was -2.08% in experiment [1]; -1.27% in [2]; 4.8% in [3]; 0.497% in experiment [4]; -2.36% with Trypanosoma cruzi; 3.66% in [5]. The Percent Effect in [6] was -2.06%; in the experiment listed under Homo sapiens it was 17.1%; in [7], 2.08%; in experiment [8], -2.53%; in [9] it was -21.1%.
On to `CCc1noc(C2CCCCN2C(=O)c2ccoc2C)n1` (stereo unspecified), for which the Percent Effect in experiment [1] was -3.77%; in [2] it was 4%; in experiment [3], -0.569%; in [4] it was 3.61%; in the experiment with Trypanosoma cruzi, -7.47%; in [5] it was -4.05%. Also, the Percent Effect in [6] is 13.9%; in the experiment filed under Homo sapiens it was -6.22%; in [7], 1.06%; in experiment [8] it was 5.13%; in experiment [9], -6.62%.
`CN(Cc1ccc(F)cc1)CC1(O)CCCN(CC(C)(C)C)C1=O` (stereo unspecified): the Percent Effect in experiment [1] is -5.95%; in [2], -1.39%; in experiment [3], -3.53%; in experiment [4] it was -2.57%; with Trypanosoma cruzi it was 3.79%; in experiment [5], 3.09%. Further, the Percent Effect in experiment [6] was -3.16%; in the experiment listed under Homo sapiens, 1.55%; in experiment [7], -7.37%; in experiment [8], -2.56%; in experiment [9], 0.558%.
`CC(C)c1noc(CCCC(=O)N2CCN(Cc3ccncc3)CC2)n1`: the Percent Effect in experiment [1] was -2.42%; in experiment [2], 22.8%; in [3], -9.61%; in experiment [4] it was -9.55%; with Trypanosoma cruzi, 3.87%; in [5], -6.84%. Further, the Percent Effect in [6] was 12.2%; in the experiment listed under Homo sapiens it was 11.6%; in experiment [7] it was 5.42%; in experiment [8], 21.5%; in [9], -6.65%.
As to `N#Cc1cccc(C(=O)N2CCc3ncc(Cn4cccn4)n3CC2)c1`, the Percent Effect in experiment [1] was -2.76%; in [2], -5.33%; in experiment [3], 6.89%; in [4], -4.2%; in the experiment with Trypanosoma cruzi, -1.74%; in experiment [5], -56.1%. Further, the Percent Effect in [6] is 2.22%; in the experiment filed under Homo sapiens it was -20.1%; in experiment [7] it was -3.12%; in experiment [8] it was -2.5%; in [9], -3.63%.
For the compound `CSC(C)C(=O)N1CCCN(Cc2cscn2)CC1` (stereo unspecified), the Percent Effect in experiment [1] is -3.08%; in [2], 18.4%; in [3], 1.3%; in [4], -6.37%; with Trypanosoma cruzi, -1.13%; in [5], -3.45%. Also, the Percent Effect in experiment [6] is 15.9%; in the experiment listed under Homo sapiens, 9.75%; in [7] it was 4.41%; in experiment [8], 9.76%; in experiment [9], -13.2%.
On to `CCN(CC)C(=O)c1cc(C2CCCN2C)ccn1` (stereo unspecified), for which the Percent Effect is -5.39% in [1]; 23% in experiment [2]; -2.48% in experiment [3]; -2.94% in experiment [4]; 0.988% with Trypanosoma cruzi; -2.55% in experiment [5]. Also, the Percent Effect in experiment [6] is 15.4%; in the experiment filed under Homo sapiens it was -5.61%; in experiment [7], 5.38%; in experiment [8], 11.7%; in experiment [9], -12.8%.
With `O=C(CO)N1CCC(c2cncc(-c3cccc(Cl)c3)n2)CC1`, the Percent Effect in experiment [1] was -2.26%; in experiment [2] it was -2.67%; in experiment [3], 27.8%; in experiment [4], -7.86%; with Trypanosoma cruzi, 8.27%; in experiment [5], 138%. In addition, the Percent Effect in experiment [6] is 15.9%; in the experiment filed under Homo sapiens, 6.85%; in [7], 11.7%; in [8], 16.7%; in [9] it was -5.15%.
Turning to `Cc1cccc(C(=O)N2C[C@@H]3CCN(c4cccnc4)C[C@@H]3C2)c1`, the Percent Effect is -6.42% in experiment [1]; 2.67% in experiment [2]; 9.98% in [3]; -2.65% in experiment [4]; -1.38% in the experiment on Trypanosoma cruzi; 0.233% in experiment [5]. The Percent Effect in experiment [6] was 1.67%; in the experiment listed under Homo sapiens, 16.4%; in experiment [7] it was 1.06%; in [8] it was -3.85%; in experiment [9], -3.21%.
Take `CCOc1ccc(-n2nnc(C(=O)O)c2-c2ccncc2)cc1`: the Percent Effect in [1] is -0.35%; in [2], 13.2%; in experiment [3], 1.31%; in [4], -8.67%; with Trypanosoma cruzi, 0.292%; in experiment [5], 1.18%. For the same compound, the Percent Effect was 9.11% in [6]; 23.3% in the experiment filed under Homo sapiens; 2.13% in experiment [7]; 18.2% in [8]; -5.18% in experiment [9].
